Source: PubChem BioAssay (Tox21)
“And” between values parts separate entries of the source, which are not always exact repeats. Identical values can stand only once. The source made the active and inactive calls. Unless noted, the call rests on the fitted dose curve; in most records, active means well fitted curve in the direction sought with a large enough effect in the repeat runs; inconclusive means weak or mixed curves; inactive means no such curve, though single readings can be large; an effect the other way counts as inactive or inconclusive.

Tests used:
[1] = system: thyroid hormone receptor (rat, GH3 cells); assay: qHTS assay to identify small molecule agonists of the thyroid receptor (TR) signaling pathway (AID 743066; calls by dose curve)
[2] = target: Estrogen receptor (Homo sapiens) (UniProt P03372); assay: qHTS assay to identify small molecule antagonists of the estrogen receptor alpha (ER-alpha) signaling pathway (AID 743069; active means well fitted curve in the direction sought with a large enough effect in the signal ratio in the repeat runs, not every such curve was filed as active; inconclusive means weak or mixed curves, or effect the other way; inactive means no such curve, though single readings can be large or run the other way; the % refers to the signal ratio; further: potency means the concentration at half of the fitted maximal effect)
Sequence of Estrogen receptor (Homo sapiens) (P03372 whole entry, looked up): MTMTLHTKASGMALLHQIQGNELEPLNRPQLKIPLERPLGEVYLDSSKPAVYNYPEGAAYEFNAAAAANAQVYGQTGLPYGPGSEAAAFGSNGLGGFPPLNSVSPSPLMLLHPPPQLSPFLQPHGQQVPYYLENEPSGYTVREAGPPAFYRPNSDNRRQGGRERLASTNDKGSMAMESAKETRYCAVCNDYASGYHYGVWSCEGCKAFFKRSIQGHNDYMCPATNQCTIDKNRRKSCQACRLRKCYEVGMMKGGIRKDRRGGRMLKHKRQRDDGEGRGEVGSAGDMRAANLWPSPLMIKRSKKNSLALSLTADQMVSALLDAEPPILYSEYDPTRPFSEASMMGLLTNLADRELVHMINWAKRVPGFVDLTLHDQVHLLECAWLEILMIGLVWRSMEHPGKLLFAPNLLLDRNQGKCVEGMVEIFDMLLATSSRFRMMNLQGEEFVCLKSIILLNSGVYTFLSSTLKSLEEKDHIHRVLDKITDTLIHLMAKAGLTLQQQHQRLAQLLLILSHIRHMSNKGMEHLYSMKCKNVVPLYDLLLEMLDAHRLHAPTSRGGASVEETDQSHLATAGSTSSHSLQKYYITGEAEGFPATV
Summary of the method: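 HEK293 cells stably carrying an ER-alpha-UAS-bla beta-lactamase reporter were pre-cultured overnight in 2% charcoal-stripped FBS medium. Test compounds in DMSO were added together with 17beta-estradiol for 18 hr at 37C. Read-out was fluorescence after 2 hr with LiveBLAzer B/G FRET substrate at room temperature.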

[3] = qHTS assay to identify small molecule antagonists of the estrogen receptor alpha (ER-alpha) signaling pathway - cell viability counter screen (AID 743074; calls by dose curve; further: nearly all actives have a fitted effect of over 45% in size)
[4] = target: Estrogen receptor (Homo sapiens) (UniProt P03372); assay: qHTS assay to identify small molecule agonists of the estrogen receptor alpha (ER-alpha) signaling pathway (AID 743075; calls by dose curve; further: potency means the concentration at half of the fitted maximal effect)
[5] = qHTS assay to identify small molecule antagonists of the estrogen receptor alpha (ER-alpha) signaling pathway using the BG1 cell line - cell viability counter screen (AID 743081);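 further: compound given together with 17beta-estradiol as the ER stimulus; nearly all actives have a fitted effect of over 45% in size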; further: potency means the concentration at half of the fitted maximal effect
Aromatase (Homo sapiens) = Aromatase (Homo sapiens) (UniProt P11511); assay: qHTS assay to identify aromatase inhibitors (AID 743083); further: nearly all actives have a fitted effect of over 55% in size; further: potency means the concentration at half of the fitted maximal effect
Sequence of Aromatase (Homo sapiens) (P11511 whole entry, looked up): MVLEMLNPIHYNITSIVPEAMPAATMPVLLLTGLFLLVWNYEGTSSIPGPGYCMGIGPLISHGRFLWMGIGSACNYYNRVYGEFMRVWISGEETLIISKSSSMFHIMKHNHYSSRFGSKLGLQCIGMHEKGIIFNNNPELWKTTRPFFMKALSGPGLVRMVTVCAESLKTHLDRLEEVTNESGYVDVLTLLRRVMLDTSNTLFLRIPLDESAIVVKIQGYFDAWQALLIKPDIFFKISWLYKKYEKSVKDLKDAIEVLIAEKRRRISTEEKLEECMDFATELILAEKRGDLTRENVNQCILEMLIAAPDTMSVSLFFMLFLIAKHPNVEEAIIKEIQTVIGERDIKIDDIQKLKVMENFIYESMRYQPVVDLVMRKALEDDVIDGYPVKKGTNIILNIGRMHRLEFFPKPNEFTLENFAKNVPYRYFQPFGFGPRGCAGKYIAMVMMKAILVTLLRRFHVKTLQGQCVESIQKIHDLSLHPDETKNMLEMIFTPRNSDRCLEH

[6] = qHTS assay to identify aromatase inhibitors - cell viability counter screen (AID 743084);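 further: cells stimulated with testosterone during compound exposure; nearly all actives have a fitted effect of over 55% in size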; further: potency means the concentration at half of the fitted maximal effect
[7] = target: Aryl hydrocarbon receptor (Homo sapiens) (UniProt P35869); assay: qHTS assay to identify small molecule that activate the aryl hydrocarbon receptor (AhR) signaling pathway (AID 743085); further: nearly all actives have a fitted effect of over 15% in size; further: potency means the concentration at half of the fitted maximal effect;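 on activation: HG2L7.5c1 human HepG2 liver cells with stably integrated DRE-driven firefly reporter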
Sequence of Aryl hydrocarbon receptor (Homo sapiens) (P35869 whole entry, looked up): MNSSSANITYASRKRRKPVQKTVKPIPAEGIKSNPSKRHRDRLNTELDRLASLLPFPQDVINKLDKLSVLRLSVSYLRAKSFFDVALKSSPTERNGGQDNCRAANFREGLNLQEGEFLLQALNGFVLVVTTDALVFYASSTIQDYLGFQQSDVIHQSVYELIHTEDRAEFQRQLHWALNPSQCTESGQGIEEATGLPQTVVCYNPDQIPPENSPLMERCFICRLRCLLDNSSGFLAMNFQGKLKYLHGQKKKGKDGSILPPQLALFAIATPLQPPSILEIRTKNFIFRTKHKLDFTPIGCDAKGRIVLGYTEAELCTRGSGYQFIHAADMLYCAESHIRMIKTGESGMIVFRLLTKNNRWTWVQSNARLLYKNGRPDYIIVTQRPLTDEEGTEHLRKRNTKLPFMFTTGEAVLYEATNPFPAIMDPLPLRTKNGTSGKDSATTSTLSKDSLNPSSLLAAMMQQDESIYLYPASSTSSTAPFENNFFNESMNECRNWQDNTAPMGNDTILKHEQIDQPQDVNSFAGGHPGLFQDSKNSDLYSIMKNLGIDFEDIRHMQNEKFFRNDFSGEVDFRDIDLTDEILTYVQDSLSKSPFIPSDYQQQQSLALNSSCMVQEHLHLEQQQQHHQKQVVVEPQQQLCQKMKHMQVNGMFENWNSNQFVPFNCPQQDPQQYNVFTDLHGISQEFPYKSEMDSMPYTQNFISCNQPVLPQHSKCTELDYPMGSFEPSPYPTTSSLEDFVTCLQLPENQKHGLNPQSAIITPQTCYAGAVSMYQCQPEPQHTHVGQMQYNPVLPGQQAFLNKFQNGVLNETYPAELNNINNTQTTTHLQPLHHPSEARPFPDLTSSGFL
Summary of the method: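 A multiplexed format paired cell viability (CellTiter-Fluor fluorescence) with AhR-dependent luciferase output (ONE-Glo luminescence) in the same wells of HepG2 DRE-luc cells after 24 h compound exposure at 37C.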

[8] = qHTS assay to identify small molecule that activate the aryl hydrocarbon receptor (AhR) signaling pathway - cell viability counter screen (AID 743086); further: nearly all actives have a fitted effect of over 45% in size; further: potency means the concentration at half of the fitted maximal effect
Summary of the method: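 HepG2-AhR-luc (HG2L7.5c1) cells, 4000/well, were preincubated 5 h at 37C, exposed to compound in qHTS format for 24 hr at 37C, then given CellTiter-Fluor for 30 min; viability was read as fluorescence in the reporter wells.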

[9] = target: Peroxisome proliferator-activated receptor gamma (Homo sapiens) (UniProt P37231); assay: qHTS assay to identify small molecule agonists of the peroxisome proliferator-activated receptor gamma (PPARg) signaling pathway (AID 743094; active means well fitted activation curve with a large enough effect in the signal ratio in the repeat runs, not every such curve was filed as active; inconclusive means weak or mixed curves, or effect the other way; inactive means no such curve, though single readings can be large or run the other way; the % refers to the signal ratio)
Sequence of Peroxisome proliferator-activated receptor gamma (Homo sapiens) (P37231 whole entry, looked up): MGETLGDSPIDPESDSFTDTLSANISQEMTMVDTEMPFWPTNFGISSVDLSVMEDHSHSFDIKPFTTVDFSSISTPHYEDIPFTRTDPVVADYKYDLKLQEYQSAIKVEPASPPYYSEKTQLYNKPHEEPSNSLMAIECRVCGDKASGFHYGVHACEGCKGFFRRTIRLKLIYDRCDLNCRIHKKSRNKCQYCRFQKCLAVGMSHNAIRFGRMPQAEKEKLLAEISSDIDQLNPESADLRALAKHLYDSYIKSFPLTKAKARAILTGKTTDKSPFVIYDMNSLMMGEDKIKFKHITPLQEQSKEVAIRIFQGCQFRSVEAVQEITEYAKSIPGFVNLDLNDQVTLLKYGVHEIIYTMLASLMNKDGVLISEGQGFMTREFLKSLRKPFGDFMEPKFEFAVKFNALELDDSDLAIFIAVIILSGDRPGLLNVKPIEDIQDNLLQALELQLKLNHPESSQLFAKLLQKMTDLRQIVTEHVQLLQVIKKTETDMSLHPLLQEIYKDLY
Summary of the method: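 Following 5 h plating at 37C, PPARg-bla HEK293H cells receive compound or DMSO for 17 h; fluorescence intensity is recorded after LiveBLAzer B/G loading for 1 h at room temperature.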

[10] = target: Peroxisome proliferator-activated receptor gamma (Homo sapiens) (UniProt P37231); assay: qHTS assay to identify small molecule antagonists of the peroxisome proliferator-activated receptor gamma (PPARg) signaling pathway (AID 743191; calls by dose curve; further: nearly all actives have a fitted effect of over 30% in size; further: potency means the concentration at half of the fitted maximal effect)
Summary of the method: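 GeneBLAzer PPARg UAS-bla HEK293H cells carrying a UAS-driven beta-lactamase reporter were plated at 3000 cells/well, preincubated 5 h at 37C, then given compound for 17 h at 37C; LiveBLAzer B/G FRET substrate was read after 1 h at room temperature.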

[11] = qHTS assay to identify small molecule antagonists of the peroxisome proliferator-activated receptor gamma (PPARg) signaling pathway - cell viability counter screen (AID 743194); further: nearly all actives have a fitted effect of over 55% in size
Summary of the method: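 PPARg-UAS-bla HEK293H cells were plated, rested 5 h at 37 C, then treated with compounds plus rosiglitazone (50 nM final) for 17 h at 37 C; viability was then read by CellTiter-Glo luminescence after 30 min at room temperature.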

[12] = qHTS assay for small molecule agonists of the antioxidant response element (ARE) signaling pathway (AID 743202; active means well fitted activation curve with a large enough effect in the signal ratio in the repeat runs, not every such curve was filed as active; inconclusive means weak or mixed curves, or effect the other way; inactive means no such curve, though single readings can be large or run the other way; the % refers to the signal ratio; further: potency means the concentration at half of the fitted maximal effect)
Summary of the method: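 Read-out: LiveBLAzer B/G FRET substrate fluorescence after 2 h at room temperature, following 16 h compound treatment at 37 C of HepG2 cells carrying an ARE-driven beta-lactamase reporter.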

[13] = qHTS assay for small molecule agonists of the antioxidant response element (ARE) signaling pathway - cell viability counter screen (AID 743203; calls by dose curve; further: nearly all actives have a fitted effect of over 55% in size; further: potency means the concentration at half of the fitted maximal effect)
Summary of the method: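 Compounds in DMSO were pinned onto ARE-bla HepG2 cells plated 5 hrs earlier at 2,000 cells/well. Sixteen hours later at 37C/5% CO2, CellTiter-Glo was added and luminescence measured after 30 min at room temperature.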

[14] = qHTS assay for small molecule activators of the heat shock response signaling pathway (AID 743210; active means well fitted activation curve with a large enough effect in the signal ratio in the repeat runs, with a control signal flat, not every such curve was filed as active; inconclusive means weak or mixed curves; the % refers to the signal ratio)
Summary of the method: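 HSE-bla HeLa cells (beta-lactamase reporter under heat shock response elements) were exposed to compounds for 5 h at 37 C, then loaded with LiveBLAzer B/G FRET substrate for 2.5 h at room temperature before fluorescence reading.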

[15] = qHTS assay to identify small molecule agonists of the peroxisome proliferator-activated receptor delta (PPARd) signaling pathway - cell viability counter screen (AID 743211); further: nearly all actives have a fitted effect of over 55% in size; further: potency means the concentration at half of the fitted maximal effect
Summary of the method: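 Tox21 library compounds, delivered in DMSO, were incubated 17 h with PPARd-bla HEK293H cells; cytotoxicity was taken from CellTiter-Glo luminescence read 30 min after reagent addition.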

[16] = target: Peroxisome proliferator-activated receptor delta (Homo sapiens) (UniProt Q03181); assay: qHTS assay to identify small molecule agonists of the peroxisome proliferator-activated receptor delta (PPARd) signaling pathway (AID 743212; calls by dose curve)
Sequence of Peroxisome proliferator-activated receptor delta (Homo sapiens) (Q03181 whole entry, looked up): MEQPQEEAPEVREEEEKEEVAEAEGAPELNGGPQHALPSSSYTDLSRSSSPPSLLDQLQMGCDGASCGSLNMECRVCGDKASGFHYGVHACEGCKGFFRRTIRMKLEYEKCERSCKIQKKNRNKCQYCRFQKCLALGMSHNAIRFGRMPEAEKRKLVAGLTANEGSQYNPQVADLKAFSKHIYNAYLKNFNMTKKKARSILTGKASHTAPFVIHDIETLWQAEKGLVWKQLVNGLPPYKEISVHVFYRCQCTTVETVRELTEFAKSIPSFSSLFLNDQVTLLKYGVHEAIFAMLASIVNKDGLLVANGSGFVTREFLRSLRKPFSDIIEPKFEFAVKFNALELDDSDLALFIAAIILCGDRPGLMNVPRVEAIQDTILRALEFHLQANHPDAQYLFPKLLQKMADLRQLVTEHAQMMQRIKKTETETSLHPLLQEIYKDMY
Summary of the method: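 GeneBLAzer PPARd UAS-bla HEK293H cells (beta-lactamase reporter under UAS control), plated and rested 5 h at 37 C, then exposed to compounds in DMSO at 37 C; LiveBLAzer B/G FRET substrate added, 2 h room temperature, fluorescence read.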

[17] = target: Estrogen receptor (Homo sapiens) (UniProt P03372); assay: qHTS assay to identify small molecule agonists of the estrogen receptor alpha (ER-alpha) signaling pathway using the BG1 cell line (AID 743079); details: BG1Luc4E2 cells, ERE-luciferase agonist, 22 h; activation: at 70.3 µM (top of the series); further: nearly all actives have a fitted effect of over 20% in size; further: potency means the concentration at half of the fitted maximal effect
[18] = qHTS assay to identify small molecule antagonists of the estrogen receptor alpha (ER-alpha) signaling pathway using the BG1 cell line (AID 743080; calls by dose curve; further: nearly all actives have a fitted effect of over 25% in size); details: BG1Luc4E2 ERE-luciferase antagonist mode, luminescence; activity change, negative = inhibition: at 70.3 µM (top of the series)
Summary of the method: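 Antagonist mode: compounds in DMSO were pinned onto BG1-Luc-4E2 cells alongside 17beta-estradiol agonist, incubated 21.5 h, and ERE-driven luciferase measured with ONE-Glo. Cytotoxicity was multiplexed using CellTiter-Fluor fluorescence.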

[19] = qHTS assay for small molecule activators of the heat shock response signaling pathway - cell viability counter screen (AID 743209); further: nearly all actives have a fitted effect of over 50% in size; further: potency means the concentration at half of the fitted maximal effect
Summary of the method: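 Counter screen for cytotoxicity in HeLa HSE-bla reporter cells. Treatment was 5 h at 37 C; viability was detected by luminescent ATP assay (CellTiter-Glo) in the same wells as the beta-lactamase read.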

Measured: Potency

CC(C)=C1CC[C@@H](C)CC1=O
not listed: [17] | [18] | [19]
inactive: all other assays above

Cc1cccc(Br)c1
not listed: [2] | [4] | [17] | [18] | [19]
inactive: all other assays above

Oc1ccc(-c2ccccc2)c(Cl)c1
active: [4] 61.6 µM [inconclusive] | [17] 54.5 µM
not listed: [2] | [10] | [11] | [12] | [14]
inactive: all other assays above

CN(Cc1cc(Br)cc(Br)c1N)C1CCCCC1
not listed: [2] | [12] | [14] | [15] | [17] | [19]
inactive: all other assays above

CC(=O)Oc1ccc(C2(c3ccc(OC(C)=O)cc3)Oc3ccccc3NC2=O)cc1
active: [2] 8.49 µM [inconclusive] | [4] 7.56 µM [inconclusive]
not listed: [10] | [12] | [17] | [18]
inactive: all other assays above

CC1=C(/C=C/C(C)=C/C=C/C(C)=C/C(=O)Nc2ccc(O)cc2)C(C)(C)CCC1
active: [2] 6.01 µM [inhibitor] | [5] 16.8 µM and 62.7 µM | Aromatase (Homo sapiens) 13.3 µM and 28 µM | [6] 26.6 µM and 28 µM | [8] 28 µM | [10] 71 µM | [13] 44.4 µM | [15] 3.56 µM and 4.73 µM
inactive: [1] | [4] | [7] | [11]

C/C=C/C=N/NC(=O)c1ccncc1
active: [7] 9.44 µM | [12] 6.68 µM | [19] 18.8 µM
not listed: [2] | [4] | [14] | [15] | [17] | [18]
inactive: all other assays above

O=C(O)CCCCCCC(=O)O
not listed: [2] | [4] | [16] | [17] | [18]
inactive: all other assays above

COc1cc(C(C)C)c2c(c1)S(=O)(=O)N(COc1cc(=O)n3cccc(OCCN4CCCCC4)c3n1)C2=O
not listed: [2] | Aromatase (Homo sapiens) | [6] | [8] | [10] | [12] | [16]
inactive: all other assays above
